The list is not random: actives were taken first. Their share in the collection is about 2.3%.
Pol eta inh = DNA polymerase eta (human) inhibition. Q9Y253. recombinant Pol eta, fluorescent DNA replication assay. Potency, µM (top dose mostly 114 µM), inactives show at the top dose activity change, negative = inhibition, most hits filed as inhibitors. 390,000 tested, 1.2% active; note: % is set by controls: 0 for no effect and ±100 for the full control effect
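Pol eta (10 nM) was preincubated with compounds for 15 min at room temperature, after which fluorescent replication substrate (50 nM final) was added to start the reaction. Fluorescence was read kinetically at 0 and 10 min.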
POLB inh = DNA polymerase beta (human) inhibition | P06746 | Pol beta primer extension/strand displacement, fluorescence kinetic | 340,000 tested, 1.3% active | AID 485314 | Potency, µM (top dose mostly 114 µM), inactives show at the highest dose activity change, negative = inhibition, most hits filed as inhibitors; note: % is set by controls: 0 for no effect and ±100 for the full control effect
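Reaction started by 50 nM substrate onto compound-treated Pol beta (10 nM, 15 min preincubation, room temperature); plates read at 0 min and 10 min. Normalized concentration-effect data fitted by four-parameter Hill equation.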
POLI inh = blocks human DNA polymerase iota activity | Q9UNA4 | Pol iota fluorescent replication assay, 10 min | Potency, µM (doses to about 115 µM), without a hit: at the top dose activity, negative = inhibition, most hits filed as inhibitors | 390,000 tested, 1% active | AID 588590
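Fluorescent replication assay read twice, at 0 min and 10 min after adding 50 nM (final) substrate. Enzyme (10 nM) and compounds were first incubated 15 min at room temperature; enzyme-free buffer wells were negative controls.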
POLK inh = inhibitors of human DNA polymerase kappa. Q9UBT6. purified Pol kappa, fluorescent DNA synthesis assay, 10 min. Potency, µM (top dose mostly 107 µM), inactives show top-dose activity, negative = inhibition, most hits filed as inhibitors. 400,000 tested, 0.53% active; note: % is set by controls: 0 for no effect and ±100 for the full control effect
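Fluorescent qHTS in 1536-well format: enzyme (10 nM) and compound sat 15 min at room temperature before 50 nM substrate (final) was added. Signal taken at 0 and 10 min; no-enzyme buffer wells were negative controls.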
WRN inhibitor = blocks human WRN helicase; WRN helicase unwinding, fluorescent forked duplex, kinetic; Potency, µM (highest dose often 114 µM), for the others: at the top dose activity change, negative = inhibition, actives largely listed as inhibitors; 360,000 tested, 0.46% active; AID 651768; note: % is set by controls: 0 for no effect and ±100 for the full control effect; nearly all actives have a fitted effect of over 55% in size
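Fluorescence dequenching readout, ex 525 nm/em 598 nm, kinetic mode: forked duplex DNA (100 nM final) with adjacent fluorophore and quencher unwound by WRN (20 nM final) with 2 mM ATP. Compound preincubation 15 min, room temperature.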
The depositor's hits bear a star; ? = inconclusive; · = no result shown; [ ] = another dose, or the depositor's remark. Calls come from the whole dose curve; as a rule, active = well fitted curve in the direction sought with a large enough effect; inconclusive = small, poorly fitted or top-dose-only effect, or another doubt; inactive = no such curve, though single readings can be large; an effect the other way counts as inactive or inconclusive. Potency is the fitted concentration of half-maximal effect.

SMILES	Pol eta inh	POLB inh	POLI inh	POLK inh	WRN inhibitor
Nc1ccc(OC(=O)Nc2ccc(O)cc2)cc1	-13.4%	32.0%	20µM*	-8.3%	-14.3%
CN(CC(=O)Nc1ccc(Cl)cc1)C(=O)CCc1ccccc1	-22.0%	7.8%	89.1µM*	-8.5%	2.7%
CSCc1nc2sc(C(=O)Nc3nc(C)cs3)c(C)c2c(=O)[nH]1	31.6µM*	-2.5%	?	-25.3%	-5.4%[11.6 µM]
O=C(N/N=C/c1ccccn1)c1cc(-c2ccc(Br)s2)[nH]n1	-29.4%	10µM*	-11.8%	-22.1%	-12.3%
COc1ccc(S(=O)(=O)N(CC(=O)NC(C)c2ccccc2)c2ccc(C)cc2)cc1OC (centres undefined)	-18.8%	10.0%	4.0%	-1.3%	·
CC(C)(C)OC(=O)N1C=CCC1CN1C(=O)COCC1=O (centres undefined)	·	·	2.0%	-1.4%	·
CC(=O)N1c2ccc(S(=O)(=O)NCC3CCC(C(=O)Nc4cccc(C)c4C)CC3)cc2CC1C (centres undefined)	-19.1%	22.4µM*	?	-20.0%	·
CC1(C)Nc2cccc3c(N=Nc4ccc(N=Nc5ccccc5)c5ccccc45)ccc(c23)N1	·	·	33.7%	-20.7%	·
COC(=O)/C=c1/sc2nc3ccccc3n2c1=O	-14.2%	-4.5%	?	-2.5%	-7.0%
Cc1cc(-c2ccccc2)nc2c(Br)c(C(=O)O)nn12	7.94µM*	·	11.2µM*	79.4µM*	?
O=C(Nc1ccc2[nH]c(=S)sc2c1)Nc1ccccc1F	79.4µM*	-0.7%	?	7.8%	-4.2%
COc1cc(/C=C2/C(=O)CNC2=O)ccc1O	7.3%	13.1%	?	2.8%[60.1 µM]	1.0%
CCCCn1c(N)c(N(CC(C)C)C(=O)c2cc(-c3ccco3)nc3ccccc23)c(=O)[nH]c1=O	28.2µM*	·	39.8µM*	?	-25.2%
CCC1S/C(=N/C(=O)NC2CCCCC2)NC1=O (centres undefined)	-4.5%	14.6%	?	0.7%	4.4%
Cc1cccc(NS(=O)(=O)c2ccc3c(c2)CC(C)N3C(=O)C2CCC2)c1C (centres undefined)	-15.2%	-18.6%	-4.8%	-10.3%	·
CSc1ccc(C(c2c(C(=O)O)[nH]c3ccccc23)c2c(C(=O)O)[nH]c3ccccc23)cc1	79.4µM*	-27.1%	?	?	-8.5%[11.6 µM]
CCOC(=O)CSc1ccc2nnc(-c3cccs3)n2n1	-7.8%	7.0%	-18.6%	-7.5%	-15.2%
O=C(Nc1cccc(-c2cn3cccnc3n2)c1)c1ccc(Br)o1	-7.2%	1.0%	79.4µM*	?	-7.7%[57.1 µM]
C=CC(C)(C)c1[nH]c2ccccc2c1C1=C(O)C(=O)C(c2c[nH]c3c(CC=C(C)C)cccc23)=C(O)C1=O	·	·	·	1.41µM*	·
CC(C)CCCC(C)CCCC(C)CCCC(C)C(=O)O (centres undefined)	·	·	·	29.9µM*	·
Cc1ccc(NC(=O)c2cc(N3C(=O)C=CC3=O)ccc2N2CCOCC2)cc1	-5.7%	?	93.2%	-9.3%	35.5µM*
O=C(COc1c(Br)cc(Br)c2cccnc12)Nc1ccccc1F	?	4.47µM*	-27.5%	-30.1%	-6.8%
O=C(CSc1ccc2nnc(-c3cccs3)n2n1)N1CCCC1	-14.2%	44.7µM*	51.4%	0.0%	-17.3%
CCN(C(=O)Cn1nc(Cc2cccnc2)c2ccccc2c1=O)c1cc(C)ccc1C	-14.6%	7.2%	14.5%	-8.5%	·
COc1cc(C)c(NC(C)C(=O)c2c(C)[nH]c3ccccc23)cc1OC (centres undefined)	·	·	40.1%	-13.0%	·
SMILES	Pol eta inh	POLB inh	POLI inh	POLK inh	WRN inhibitor
Cc1cc(C)n(CCc2nc(-c3cc4ccccc4o3)cs2)n1	-24.0%	2.5%	24.3%	-11.8%	-19.7%
COc1ccc(CCN2C(=O)C=CC2=O)cc1OC	-19.1%	·	31.2%	-12.4%	31.6µM*
CCOc1ccc(C(=O)c2cn(CC(=O)Nc3ccc(F)cc3)c3cc4c(cc3c2=O)OCCO4)cc1	-5.9%	29.3%	-9.5%	-3.8%	·
S=c1nc(C2CCCCC2)[nH]c2ccccc12	-15.5%	0.1%	22.6%	-8.6%	-2.6%
CC(C)(C)N1C(=O)Cc2c1nc(N)c1c(N)nc(N3CCCCC3CO)c(C#N)c21 (centres undefined)	?	-0.3%	20µM*	-10.3%	?
CC(=O)c1ccc(NC(=O)C2=CC(c3ccc(C)cc3)=NS(=O)(=O)N2C)cc1	-25.0%	-15.1%	28.4%	-4.8%	·
Cc1ccc2c(Cl)cc(Cl)c(OCC(=O)NC(=O)NCc3ccco3)c2n1	-21.5%	?	?	-9.3%	-3.2%
COc1ccccc1C1CC(=O)Oc2cc(C)c(Cl)cc21 (centres undefined)	?	·	?	?	-13.6%
CCC(C(=O)Nc1cc(-c2cn3cccnc3n2)ccc1C)c1ccccc1 (centres undefined)	13.2%	39.8µM*	-23.4%	-0.3%[60.1 µM]	·
Cc1cc(C)c2c(N)c3ccccc3nc2n1	-14.7%	25.1µM*	14.1µM*	-30.8%	16.8%
O=C(c1ccccc1)c1ccc2nc(N3CCN(C(=O)c4ccco4)CC3)c3nncn3c2c1	-27.1%	12.1%	79.4µM*	1.9%	-12.3%
COc1ccc(C(=O)N/N=C/c2ccc(OC)c(COc3ccccc3)c2)cc1	-3.0%	-8.7%	-7.4%	-14.4%	-8.9%

Assay outcomes (PubChem BioAssay)
